Data taken from PubChem BioAssay (Tox21).
Results filed as inconclusive are left out. Activity calls are given as the source filed them. Unless noted, calls come from the whole dose curve.

Key:
[1] = Nuclear factor erythroid 2-related factor 2/antioxidant responsive element (Nrf2/ARE) small molecule agonists: qHTS cell viability counter screen in human keratinocytes (AID 1919968; active = well fitted curve in the direction sought with a large enough effect in the repeat runs; an effect the other way counts as inactive or inconclusive; note: nearly all actives have a fitted effect of over 55% in size)
Summary of the method: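 CellTiter-Fluor fluorescence, read 1 h after reagent, gave viability in the same wells as the ARE-luciferase assay. KeratinoSens cells (1,500/well) had 23 h compound exposure at 37 C/5% CO2 following 5 h plating.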

[2] = Nuclear factor erythroid 2-related factor 2/antioxidant responsive element (Nrf2/ARE) small molecule agonists: luciferase reporter gene qHTS assay in human keratinocytes (AID 1919969); note: nearly all actives have a fitted effect of over 35% in size
[3] = target: Gonadotropin-releasing hormone receptor (Homo sapiens) (UniProt P30968); assay: Human gonadotropin-releasing hormone receptor (GnRHR) small molecule agonists, calcium flux assay in GnRHR-HEK293 cells (AID 1920063); note: nearly all actives have a fitted effect of over 35% in size
Summary of the method: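 Agonist mode: compounds at 15 concentrations, in triplicate, went onto calcium dye-loaded GnRHR-HEK293 cells. Intracellular calcium was then followed as 480/540 nm fluorescence at 1 s intervals over 3 min.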

[4] = target: KiSS-1 receptor (Homo sapiens) (UniProt Q969F8); assay: Human kisspeptin (KISS1R) small molecule agonists, calcium flux assay in KISS1R-HEK293 cells (AID 1920064; active = well fitted curve in the direction sought with a large enough effect in the repeat runs; an effect the other way counts as inactive or inconclusive)
Summary of the method: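 Agonist mode: intracellular calcium rise tracked at 1 s intervals over 3 min (480/540 nm) immediately after compound addition to dye-loaded KISS1R-HEK293 stable cells. Each compound tested at 15 concentrations in triplicate.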

[5] = G protein-coupled receptor (GPCR) small molecule agonists, calcium flux assay: HEK293 wild type cell line counter screen (AID 1920065)
Summary of the method: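 Calcium flux counter screen: compound added in agonist mode at 15 concentrations in triplicate to dye-loaded parental HEK293 cells. Fluorescence (480/540) read kinetically for 3 min; ATP served as positive control.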

[6] = p53 small molecule agonists, cell-based qHTS assay with rat liver microsomes (AID 1963578)
Summary of the method: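 Quantitative HTS of the Tox21 10K library: p53RE-bla cells, rat liver microsomes plus NADPH at 0.5 mg/mL final each, 16 h at 37 C, beta-lactamase fluorescence detection.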

[7] = p53 small molecule agonists, cell-based qHTS assay with human liver microsomes: qHTS cell viability counter screen (AID 1963579); note: nearly all actives have a fitted effect of over 45% in size
Summary of the method: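 Viability of p53RE-bla cells is measured as CellTiter-Glo luminescence following a 16 h, 37 C incubation with compound, liver microsomes from human donors and NADPH.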

[8] = p53 small molecule agonists, cell-based qHTS assay with rat liver microsomes: qHTS cell viability counter screen (AID 1963580); note: nearly all actives have a fitted effect of over 45% in size
Summary of the method: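 Cytotoxicity counter screen: intracellular ATP measured by CellTiter-Glo luminescence in the same wells as the beta-lactamase reporter read, on HCT-116 p53RE-bla cells exposed 16 h at 37 C to compounds with rat liver microsomes and NADPH, each 0.5 mg/mL final.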

[9] = p53 small molecule agonists, cell-based qHTS assay: qHTS cell viability counter screen (AID 1963581); note: nearly all actives have a fitted effect of over 45% in size
Summary of the method: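 Counter screen read by CellTiter-Glo luminescence (ATP content, 30 min at room temperature), run in the same wells as the beta-lactamase reporter read. HCT-116 p53RE-bla cells saw compounds for 16 h at 37 C.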

[10] = p53 small molecule agonists, cell-based qHTS assay (AID 1963582; active = well fitted activation curve with a large enough effect in the signal ratio in the repeat runs, not every such curve was filed as active; the % refers to the signal ratio)
Summary of the method: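 Read-out is beta-lactamase FRET fluorescence after 2 h at room temperature with LiveBLAzer B/G substrate. p53 response element-bla cells were treated 16 h at 37 C with compounds in DMSO, added 5 h after seeding.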

[11] = target: 5-hydroxytryptamine receptor 2A (Homo sapiens) (UniProt P28223); assay: 5-hydroxytryptamine receptor 2A (HTR2A) small molecule antagonists, cell-based qHTS assay (AID 1963586); note: nearly all actives have a fitted effect of over 45% in size
Summary of the method: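 CHO cells stably expressing human HTR2A were plated for 18 h at 37 C, then loaded with calcium dye for 1 h. Compounds were preincubated 5 min at room temperature before DOI (4 nM solution) was added. Kinetic fluorescence was read for 3 min.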

[12] = target: 5-hydroxytryptamine receptor 2A (Homo sapiens) (UniProt P28223); assay: 5-hydroxytryptamine receptor 2A (HTR2A) small molecule agonists, cell-based qHTS assay (AID 1963587); note: nearly all actives have a fitted effect of over 30% in size
Summary of the method: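 CHO cells stably expressing human HTR2A, plated 18 h, loaded with calcium dye 1 h at 37 C. Agonist mode: compounds added and intracellular calcium fluorescence recorded kinetically for 2 min at 1 sec intervals.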

[13] = target: Muscarinic acetylcholine receptor M1 (Homo sapiens) (UniProt P11229); assay: Cholinergic receptor muscarinic 1 (CHRM1) small molecule antagonists, cell-based qHTS assay (AID 1963588); note: nearly all actives have a fitted effect of over 40% in size
Summary of the method: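 Compounds were tested at 15 concentrations in three independent runs. Dye-loaded CHRM1-CHO cells were exposed 5 min at room temperature before stimulation by acetylcholine added at 50nM. Intracellular calcium was read kinetically on FDSS for 3 min.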

[14] = target: Muscarinic acetylcholine receptor M1 (Homo sapiens) (UniProt P11229); assay: Cholinergic receptor muscarinic 1 (CHRM1) small molecule agonists, cell-based qHTS assay (AID 1963589); note: nearly all actives have a fitted effect of over 35% in size
Summary of the method: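 Agonist-mode calcium-flux screen: compounds at 15 concentrations, three independent runs, were pin-transferred onto dye-loaded human CHRM1-CHO cells. Fluorescence was then recorded kinetically every second over minutes.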

[15] = cAMP Responsive Elements (CRE) small molecule agonists, cell-based qHTS assay (AID 1963590)
Summary of the method: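 Agonist mode: compound added to CRE-bla HEK 293T cells (2,000/well, 18 h after plating) for 3 h at 37 C/5% CO2. Reporter activity detected via FRET beta-lactamase substrate, 2 h room-temperature loading.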

[16] = target: Beta-2 adrenergic receptor (Homo sapiens) (UniProt P07550); assay: Adrenergic beta2 receptor (ADRB2) small molecule antagonists, cell-based qHTS assay (AID 1963592); note: series mostly up to about 92 µM; nearly all actives have a fitted effect of over 50% in size
Summary of the method: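 Assay format: CHO-ADRB2 cells, 18-20hr seeding at 37C/5% CO2, then compound plus 1nM isoproterenol agonist mix for 0.5hr RT. Homogeneous time-resolved fluorescence cAMP detection after 1hr, expressed as 665/615 nm ratio.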

[17] = target: D(2) dopamine receptor (Homo sapiens) (UniProt P14416); assay: Dopamine D2 receptor (DRD2) small molecule agonists, cell-based qHTS assay (AID 1963594); note: nearly all actives have a fitted effect of over 35% in size
Summary of the method: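 HEK293 cells stably expressing human DRD2, pre-treated with PDE inhibitor Ro20-1724 (0.1 mM final) and compound 10 min at room temperature, then stimulated with NKH477 (200nM […]) for 30 min. cAMP read by HTRF (665/620 nm).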

[18] = target: D(2) dopamine receptor (Homo sapiens) (UniProt P14416); assay: Dopamine D2 receptor (DRD2) small molecule antagonists, cell-based qHTS assay (AID 1963595; active = well fitted inhibition curve with a large enough effect in the signal ratio in the repeat runs, with a control signal flat; the % refers to the signal ratio)
Summary of the method: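 In this cell-based antagonist screen, compounds act for 10 min at room temperature before a 30 min challenge with 12 nM quinpirole and 200 nM NKH477. cAMP is quantified by HTRF competition in DRD2-HEK293 cells containing 0.1 mM Ro20-1724.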

[19] = cAMP Responsive Elements (CRE) small molecule antagonists, cell-based qHTS assay (AID 1963591; active = well fitted inhibition curve with a large enough effect in the signal ratio in the repeat runs, not every such curve was filed as active; the % refers to the signal ratio)
Summary of the method: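 Antagonist mode: compounds are added alongside the adenylyl cyclase activator NKH477 (0.25 uM final) to CRE-bla HEK293T cells for 3 h. LiveBLAzer FRET substrate, 2 h at room temperature, reports bla expression.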

[20] = target: Beta-2 adrenergic receptor (Homo sapiens) (UniProt P07550); assay: Adrenergic beta2 receptor (ADRB2) small molecule agonists, cell-based qHTS assay (AID 1963593);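 note: CHO cells stably overexpressing human ADRB2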
Summary of the method: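 CHO cells stably over-expressing ADRB2 were plated overnight at 37C, then dosed with compounds plus a stimulation mix containing 100uM IBMX and 25uM Ro-20-1724 for 0.5hr at room temperature. cAMP was measured by HTRF competition, 1hr.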

Measured: Potency

Chain of Gonadotropin-releasing hormone receptor (Homo sapiens) (P30968 whole entry, looked up): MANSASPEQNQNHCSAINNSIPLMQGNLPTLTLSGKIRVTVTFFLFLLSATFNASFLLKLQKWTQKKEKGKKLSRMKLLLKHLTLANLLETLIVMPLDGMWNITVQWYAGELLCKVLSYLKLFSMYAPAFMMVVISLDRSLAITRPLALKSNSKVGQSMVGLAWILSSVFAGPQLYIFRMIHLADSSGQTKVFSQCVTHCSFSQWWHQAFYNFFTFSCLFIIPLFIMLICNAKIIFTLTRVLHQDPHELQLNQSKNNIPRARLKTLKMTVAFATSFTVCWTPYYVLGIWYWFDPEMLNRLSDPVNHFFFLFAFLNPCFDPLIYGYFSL
Chain of D(2) dopamine receptor (Homo sapiens) (P14416 whole entry, looked up): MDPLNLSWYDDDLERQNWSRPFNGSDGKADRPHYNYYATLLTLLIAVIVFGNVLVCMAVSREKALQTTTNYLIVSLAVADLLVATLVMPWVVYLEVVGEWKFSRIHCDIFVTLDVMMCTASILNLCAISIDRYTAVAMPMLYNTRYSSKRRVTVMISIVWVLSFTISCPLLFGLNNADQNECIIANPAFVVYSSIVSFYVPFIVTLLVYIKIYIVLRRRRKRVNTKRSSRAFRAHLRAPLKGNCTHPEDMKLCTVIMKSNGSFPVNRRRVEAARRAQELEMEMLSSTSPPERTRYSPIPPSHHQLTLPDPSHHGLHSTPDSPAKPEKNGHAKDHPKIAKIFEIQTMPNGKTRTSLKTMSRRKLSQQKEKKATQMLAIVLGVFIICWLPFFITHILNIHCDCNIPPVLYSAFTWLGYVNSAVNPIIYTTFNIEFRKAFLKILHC
Chain of 5-hydroxytryptamine receptor 2A (Homo sapiens) (P28223 whole entry, looked up): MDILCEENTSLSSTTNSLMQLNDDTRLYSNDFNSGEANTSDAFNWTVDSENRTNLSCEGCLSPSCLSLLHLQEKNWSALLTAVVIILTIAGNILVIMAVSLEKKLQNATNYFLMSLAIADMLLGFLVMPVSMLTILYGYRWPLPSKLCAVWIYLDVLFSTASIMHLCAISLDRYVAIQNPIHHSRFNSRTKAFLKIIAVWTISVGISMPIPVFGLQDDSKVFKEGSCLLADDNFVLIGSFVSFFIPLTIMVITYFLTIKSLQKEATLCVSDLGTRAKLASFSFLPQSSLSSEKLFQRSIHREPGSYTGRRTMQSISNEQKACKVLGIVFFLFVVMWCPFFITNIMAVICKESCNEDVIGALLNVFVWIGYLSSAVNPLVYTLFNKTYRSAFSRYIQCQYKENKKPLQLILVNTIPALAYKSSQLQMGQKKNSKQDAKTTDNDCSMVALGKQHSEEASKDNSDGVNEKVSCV
Chain of KiSS-1 receptor (Homo sapiens) (Q969F8 whole entry, looked up): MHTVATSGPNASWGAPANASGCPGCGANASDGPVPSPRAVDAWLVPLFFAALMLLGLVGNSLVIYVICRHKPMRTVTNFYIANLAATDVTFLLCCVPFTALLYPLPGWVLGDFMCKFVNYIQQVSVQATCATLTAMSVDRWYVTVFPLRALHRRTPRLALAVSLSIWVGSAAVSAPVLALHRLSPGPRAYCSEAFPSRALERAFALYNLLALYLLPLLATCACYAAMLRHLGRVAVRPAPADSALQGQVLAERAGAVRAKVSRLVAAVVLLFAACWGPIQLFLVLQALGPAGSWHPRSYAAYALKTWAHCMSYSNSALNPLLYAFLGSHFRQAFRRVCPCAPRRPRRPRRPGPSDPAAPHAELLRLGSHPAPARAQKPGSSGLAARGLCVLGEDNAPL
Chain of Muscarinic acetylcholine receptor M1 (Homo sapiens) (P11229 whole entry, looked up): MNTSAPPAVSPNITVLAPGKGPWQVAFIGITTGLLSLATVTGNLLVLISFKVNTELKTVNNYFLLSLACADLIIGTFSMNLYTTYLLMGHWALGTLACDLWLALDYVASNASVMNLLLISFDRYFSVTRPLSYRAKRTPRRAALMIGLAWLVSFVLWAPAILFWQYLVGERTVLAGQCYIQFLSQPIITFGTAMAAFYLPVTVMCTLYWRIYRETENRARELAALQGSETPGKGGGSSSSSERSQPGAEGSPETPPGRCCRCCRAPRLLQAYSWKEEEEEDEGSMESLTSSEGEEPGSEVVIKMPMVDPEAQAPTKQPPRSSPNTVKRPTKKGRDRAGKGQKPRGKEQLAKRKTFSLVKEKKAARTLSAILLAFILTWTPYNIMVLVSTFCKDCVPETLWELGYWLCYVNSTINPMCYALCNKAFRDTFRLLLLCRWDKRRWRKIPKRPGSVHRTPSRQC
Chain of Beta-2 adrenergic receptor (Homo sapiens) (P07550 whole entry, looked up): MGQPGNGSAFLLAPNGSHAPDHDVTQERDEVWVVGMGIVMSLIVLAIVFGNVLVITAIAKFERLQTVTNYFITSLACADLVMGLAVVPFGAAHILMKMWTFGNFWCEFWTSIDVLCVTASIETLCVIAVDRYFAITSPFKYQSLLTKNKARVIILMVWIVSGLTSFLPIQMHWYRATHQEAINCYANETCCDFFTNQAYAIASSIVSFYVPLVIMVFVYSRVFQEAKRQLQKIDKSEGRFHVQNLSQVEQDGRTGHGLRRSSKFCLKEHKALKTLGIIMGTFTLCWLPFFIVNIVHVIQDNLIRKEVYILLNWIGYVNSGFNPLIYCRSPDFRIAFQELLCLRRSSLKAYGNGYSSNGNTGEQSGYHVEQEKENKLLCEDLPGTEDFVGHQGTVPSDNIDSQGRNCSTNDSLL

CC(C)(C)c1cc(CCC(=O)OCCSCCOC(=O)CCc2cc(C(C)(C)C)c(O)c(C(C)(C)C)c2)cc(C(C)(C)C)c1O
inactive: [1] | [2] | [3] | [4] | [5] | [6] | [7] | [8] | [9] | [10] | [11] | [12] | [13] | [14] | [15] | [16] | [17] | [18]

CCCCCC(=O)OCCc1ccccc1
inactive: [1] | [2] | [3] | [4] | [5] | [6] | [7] | [8] | [9] | [10] | [11] | [12] | [13] | [14] | [15] | [19] | [16] | [18]

NC(CO)C(=O)NNCc1ccc(O)c(O)c1O (stereo not given)
inactive: [1] | [2] | [3] | [4] | [5] | [6] | [7] | [8] | [9] | [10] | [11] | [12] | [13] | [14] | [15] | [19] | [18]

CO[C@@H]1COCC[C@@H]1N[C@@H]1CC[C@@](C(=O)N2CCc3ncc(C(F)(F)F)cc3C2)(C(C)C)C1
inactive: [1] | [2] | [3] | [4] | [5] | [6] | [7] | [8] | [9] | [10] | [11] | [12] | [14] | [15] | [19] | [16] | [20] | [17] | [18]

CCCN1C[C@H](CSC)C[C@@H]2c3cccc4[nH]cc(c34)C[C@H]21
inactive: [1] | [2] | [3] | [4] | [5] | [6] | [7] | [8] | [9] | [10] | [16] | [18]

CC1(C)C(=O)C(C)(C)C1=O
inactive: [1] | [2] | [3] | [4] | [5] | [6] | [7] | [8] | [9] | [10] | [11] | [12] | [13] | [15] | [19] | [16] | [18]

Brc1ccc(-c2ccccc2)cc1
inactive: [1] | [2] | [3] | [4] | [5] | [6] | [7] | [8] | [9] | [10] | [12] | [13] | [14] | [15] | [19] | [16] | [20] | [17] | [18]
